Screening results as filed in PubChem BioAssay.
Shown is part of a subset that was picked to be rich in hits.
TTR transcr act = TTR transcription activators in neuroblastoma reporter cells, primary screen, cell-based, luminescence, SH-SY5Y, TTR promoter Gaussia luciferase; 100% = recombinant luciferase protein wells; activation, % at 16.7 µM; actives 1.3% (n = 92,000); AID 1117267, 2014;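 active = activation above the mean of all tested compounds plus 3 SD, cut at about 9.5% in these data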;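 note: cells exposed to compounds for one day before reading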
HuH7 TTR inh = TTR promoter reporter inhibitors in hepatoma cells, counter-screen for TTR transcription activator project, cell-based, luminescence, HuH7 hepatoma; shares compounds with TTR transcr act; HuH7 TTR promoter-Gaussia luciferase reporter; inhibition, % at 16.7 µM; actives 4% (n = 1,100);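 active = average inhibition above the solvent-only control wells' mean plus 3 SD, cut at about 15% in these data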;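 note: inhibitors lower well luminescence so higher value means more inhibition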
TTR act confirm = TTR transcription activators, retest, confirmation, cell-based, luminescence, SH-SY5Y, triplicate | shares compounds with TTR transcr act | SHSY5Y TTR promoter Gaussia luciferase; 100% = purified Lucia enzyme wells, no cells | activation, % at 16.7 µM | 1,100 tested, under 10 active | AID 1117280, 2014;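 active = mean activation above a set limit taken from the earlier primary screen, cut at about 11% in these data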
Each line names hits and unclear results; the compound was inactive in the other large screens (follow-up assays come after a bar, where shown).

CCOc1ccc(NS(=O)(=O)c2ccc3[nH]c(=O)oc3c2)cc1	none
CCn1cc(Br)c(C(=O)NN)n1	TTR transcr act 15.6 | HuH7 TTR inh inactive | TTR act confirm inactive
Cc1ccc(S(=O)(=O)N(C)C[C@@H]2Oc3ccc(NC(=O)Cn4cnnn4)cc3C(=O)N([C@@H](C)CO)C[C@H]2C)cc1	TTR transcr act 21 | HuH7 TTR inh inactive | TTR act confirm inactive
COc1ccc2c(c1)N[C@@](CCNC=O)(c1[nH]c3ccccc3c1CCNC=O)C2=O	none
CS(=O)(=O)N1CCC(C(=O)Nc2cccc(C(F)(F)F)c2)CC1	none
Cc1ccc(C)n1-c1ccc(C(=O)NCC2CCCO2)cc1 (centres undefined)	none
Cc1ccc2c(Cl)cc(Cl)c(OCC(=O)NC(=O)NCc3ccco3)c2n1	none
Cc1c(OCC(=O)C(C)(C)C)ccc2c3c(c(=O)oc12)CCCC3	none
CN(Cc1ccccc1)C(=O)OCc1cn(Cc2ccc(F)cc2)nn1	none
CC1CCc2[nH]c3ccc(C(=O)N(C)CC(=O)Nc4ccccc4Br)cc3c2C1 (centres undefined)	TTR transcr act 30.8 | HuH7 TTR inh inactive | TTR act confirm inactive
COc1ccc(CC(=O)Nc2cccc(-c3csc(C)n3)c2)cc1	none
CCOC(=O)[C@@H](NC(=O)CC[C@H]1O[C@@H](n2cc(C)c(=O)[nH]c2=O)C[C@@H]1O)C(C)C	none
O=C(NCCc1c[nH]c2ccccc12)OCc1cn(-c2ccc(F)cc2)nn1	none
COc1ccc(C2Nc3ccccc3C(=O)N2Cc2ccccc2)cc1COc1ccc(NC(C)=O)cc1 (centres undefined)	none
CN1C(=O)[C@@](O)(c2cccn2C)c2cc(Cl)ccc21	none
COP(=O)(O)[C@@H](CC(C)C)NC(=O)OCc1ccccc1	none
CCOC(=O)C1=C[C@@H](CC)N(S(=O)(=O)c2ccc([N+](=O)[O-])cc2)[C@H]1c1ccccc1	TTR transcr act 48 | HuH7 TTR inh inactive | TTR act confirm inactive
O=C(CN1CCc2ccccc2C1)Nc1ccc(F)cc1	none
CC(C)CNC(=O)OCc1cn(Cc2ccc(Cl)cc2)nn1	none
O=C(NCCN1CCOCC1)c1cc(-c2ccco2)on1	none
O=C(O)c1ccc(CSc2nnc(Cc3ccccc3)o2)cc1	TTR transcr act 12.5 | HuH7 TTR inh 42.3 | TTR act confirm inactive
COC(=O)c1ccc(N(CC(=O)NC2CCCC2)C(=O)c2ccc(C)s2)cc1	none
O=S1(=O)c2c(cccc2N2CCC[C@@H]2CO)OCCCN1C1CC1	none
COc1cc(C(=O)NCCC(=O)NCCCN2CCCCC2)cc(OC)c1OC	TTR transcr act 20
O=C(Nc1ccc(-c2cnco2)cc1)c1ccc(Cl)cc1	none
Cc1cccc(C(=O)Nc2onc(C)c2C#N)c1	none
COc1ccc(NC(=O)CNC(=O)Cc2ccccc2)cc1	none
Cc1ccc(C(=O)OCC(=O)NC(C)c2ccccc2)cc1C (centres undefined)	none
CC1CCCC(C)N1C(=O)COC(=O)c1ccc[nH]c1=O (centres undefined)	none
CC(C)CN1CN2CCc3ccccc3C2CS1(=O)=O (centres undefined)	none
CCC(C#Cc1ccccc1)N(C)C(N)=NC(=O)/C=C/c1ccccc1 (centres undefined)	none
CCOC(=O)COc1ccc2c3c(c(=O)oc2c1C)CCC3	none
O=C(CN(C(=O)CNS(=O)(=O)c1ccc(F)cc1)c1cccc(F)c1)NCC1CCCO1 (centres undefined)	none
O=S1(=O)c2ccc(N3CC[C@@H](O)C3)cc2O[C@@H]2CCN1C2	none
COc1ccc(-n2c(SCC(=O)Nc3cc(C)on3)nc3c([nH]c4ccccc43)c2=O)cc1	none
CCOc1ccc(-n2c(SCC(=O)Nc3cc(C)on3)nc3c([nH]c4ccccc43)c2=O)cc1	none
CC(=O)c1csc(Nc2ccccc2Cl)n1	TTR transcr act 12 | HuH7 TTR inh inactive | TTR act confirm inactive
O=C(Nc1ccccc1F)O[C@@H]1CC[C@@]23CCCN2C(=O)CCC[C@H]3C1	none
Cn1nccc1C(=O)Nc1nnc(C2CC2)s1	none
CCC(c1nnc(SCC(=O)Nc2nnc(-c3ccccc3)o2)n1Cc1ccccc1)N(C)C (centres undefined)	TTR transcr act 28
CN(CC(=O)Nc1ccccc1Br)C(=O)c1ccncc1	none
CN(C)S(=O)(=O)c1cccc(NC(=O)COC(=O)CCOc2ccccc2)c1	none
S=C(Nc1ccccc1Cl)OCCN1CCCC12CCC(c1ccccc1)CC2 (centres undefined)	none
C/C(=N\NC(=O)c1ccc(N(C)C)cc1)c1cccnc1	none
CC1CN(C2CCCCC2)C(=S)NC1=O (centres undefined)	none
